Inhibition data for 98 compounds are collected here from PubChem BioAssay AID777 (Sanford-Burnham Center for Chemical Genomics, 2007).

Molecules are shown by their SMILES. Among all 96,000 compounds or so, about 19,000 (20%) were called active.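 The calls were made as follows: active = blocking of liver enzyme CYP2C9 beyond about 50% at 5 µM (limit read from the data); inactive = the rest.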 These entries were drawn from the full list.

Chain of Cytochrome P450 2C9 (Homo sapiens) (P11712 whole entry, looked up): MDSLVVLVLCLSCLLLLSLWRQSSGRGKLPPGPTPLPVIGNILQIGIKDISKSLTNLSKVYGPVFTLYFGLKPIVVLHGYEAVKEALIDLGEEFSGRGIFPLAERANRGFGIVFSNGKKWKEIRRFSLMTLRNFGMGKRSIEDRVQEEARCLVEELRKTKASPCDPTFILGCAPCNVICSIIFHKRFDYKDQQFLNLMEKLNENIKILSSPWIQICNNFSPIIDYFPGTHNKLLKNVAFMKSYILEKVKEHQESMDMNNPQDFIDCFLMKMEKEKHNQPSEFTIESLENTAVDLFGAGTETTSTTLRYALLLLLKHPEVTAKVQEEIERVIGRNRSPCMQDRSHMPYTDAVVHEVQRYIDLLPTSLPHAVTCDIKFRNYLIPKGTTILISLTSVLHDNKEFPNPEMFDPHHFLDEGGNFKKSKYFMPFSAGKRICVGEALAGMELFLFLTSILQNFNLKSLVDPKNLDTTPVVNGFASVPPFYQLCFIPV

This experiment concerns the target Cytochrome P450 2C9 (Homo sapiens) (UniProt P11712). The experiment in a line: blockers of cytochrome P450 2C9 activity – biochemical, luminescence, ADME assay, primary screen (AID 777). Conditions: CYP2C9 Supersomes, luciferin-H conversion, at 5 µM, hits give high values.
On to `CSc1nc2ccc(S(=O)(=O)N3CCc4ccccc43)cc2s1`, for which the inhibition is 15.3% (inactive).

Turning to `CSCc1cc(N2CCOCC2)nc(SCc2ccc(Cl)cc2Cl)n1`, the inhibition is 57.5% (active).

As for `CSc1nc(N(C)NC(=O)c2cccc(C)c2)c2ccccc2n1`, the inhibition was -0.3% (inactive).

`CCC(C)(C(=O)NC1CCCC1)N(C(=O)CNC(C)=O)c1ccc(C)cc1` (stereo not drawn): the inhibition was 2.8% (inactive).

Consider `CCOC(=O)c1c(C)n(C)c2ccc(OC)c(NC(=O)CN3CCC4(CC3)OCCO4)c12`, for which the inhibition is 18.3% (inactive).

With `CC(C)(C)n1nnnc1C(c1ccc(F)cc1)N1CCN(Cc2ccc3c(c2)OCO3)CC1` (stereo not drawn), the inhibition is 30.9% (inactive).

Turning to `O=P(c1cccs1)(c1cccs1)c1cccs1`, the inhibition is 12.7% (inactive).

`CCCCc1cc(=O)oc2cc(C)cc(OCc3nn[nH]n3)c12`: the inhibition was 67.5% (active).

As to `CCCNc1ncnc2sc(C)c(C)c12`, the inhibition is 8.4% (inactive).

Take `ONC(=Nc1ccc(Cl)cc1)c1ccccc1Cl`: the inhibition was 40.4% (inactive).

`COc1ccc(N(CC(=O)N/N=C/c2cccc3c2OCCO3)S(=O)(=O)c2ccc(NC(C)=O)cc2)cc1`: the inhibition was 76.1% (active).

Take `Cc1[nH]c(=O)c(C(=O)/C=C/c2ccccc2)c2c1CCCC2`: the inhibition is -14.6% (inactive).

As to `Cc1ccc(NC(=O)c2ccc(CSc3ncnc4nc[nH]c34)cc2)c(C)c1`, the inhibition is -76.5% (inactive).

Turning to `CC(=O)N1CCN(C(=O)c2cccc(S(=O)(=O)Nc3ccc(C)cc3)c2)CC1`, the inhibition is 0.3% (inactive).

Consider `O=Cc1c(N2CCN(c3cccc(Cl)c3)CC2)nc2ccccn2c1=O`, for which the inhibition was 49.1% (inactive).

Take `CCOC(=O)C1=C(C)NC(C)=C(C(=O)OCC)C1c1ccccn1`: the inhibition was 94.2% (active).

Turning to `Cc1ccc2oc(=O)c3cnn(CC(=O)N4CCN(c5ccccn5)CC4)c3c2c1`, the inhibition is 20.1% (inactive).

Consider `Cc1cc(C)c2nc(NC(=O)C3CCCO3)sc2c1` (stereo not drawn), for which the inhibition is 28.3% (inactive).

With `C=CCn1c(COc2ccccc2F)nnc1SCC(=O)N1CC(=O)Nc2ccccc21`, the inhibition is 12.5% (inactive).

On to `Cc1nn(-c2ccccc2)c2c1C(=O)NC(=O)C(C)(C)C2`, for which the inhibition is 14.9% (inactive).

Take `CC(Oc1ccc2ccccc2c1)C(=O)NNC(=S)NC(=O)c1ccco1` (stereo not drawn): the inhibition is 85.3% (active).

As to `Cc1c(NC(=O)c2cc(-c3ccc(Cl)s3)nc3ccccc23)c(=O)n(-c2ccccc2)n1C`, the inhibition is 29.3% (inactive).

As to `Cc1nn(C)cc1C(=O)NNC(=S)Nc1ccc(Cl)cc1`, the inhibition is 18.7% (inactive).

Regarding `O=C(Nc1ccncc1)c1c(F)cccc1F`, the inhibition is 40.2% (inactive).

Turning to `Cc1cccc(NC(=S)Nc2ccc(Br)cc2)c1`, the inhibition is 2.2% (inactive).

On to `CC(=NCc1ccco1)C1=C(O)c2ccccc2C1=O`, for which the inhibition was 78.9% (active).

In the case of `COc1ccccc1N1CCN(C(=O)c2cc(-c3ccc(Br)cc3)on2)CC1`, the inhibition was -12% (inactive).

Turning to `COc1ccccc1NS(=O)(=O)N(C)C`, the inhibition was -23% (inactive).

Turning to `Cc1cccc(NC(=O)CSc2nc3c(c(=O)[nH]2)CCCC3)c1C`, the inhibition was 35.7% (inactive).

On to `CCc1nnc(NC(=O)CSc2nnc(-c3ccncc3)n2Cc2ccccc2)s1`, for which the inhibition is 26.1% (inactive).

Turning to `CC1CCc2c(c3ccccc3[nH]c2=O)O1` (stereo not drawn), the inhibition is 35% (inactive).

With `Cc1cccc(NC(=O)N(Cc2cc3cc(C)cc(C)c3[nH]c2=O)CC2COCCO2)c1` (stereo not drawn), the inhibition is 85.5% (active).

As to `Cc1ccnc(N2CCC(C(=O)NC3CCCCCC3)CC2)n1`, the inhibition is -45.1% (inactive).

Consider `Cc1ccc(NC(=S)Nc2ncccc2C)c(C)c1`, for which the inhibition is -26.1% (inactive).

`COc1ccc(OC)c(Nc2nc(-c3ccc(O)c(O)c3)cs2)c1`: the inhibition was 24.3% (inactive).

On to `CC1(C)Cc2ccccc2-c2nnc(-c3cccc(O)c3)n21`, for which the inhibition is -7.5% (inactive).

As for `Brc1ccc(OCCn2ccnc2)cc1`, the inhibition was 72.1% (active).

For the compound `CCN(CC)P(=O)(C(NC(=O)OC)C(F)(F)C(F)(F)C(F)(F)C(F)F)N(CC)CC` (stereo not drawn), the inhibition is 21% (inactive).

In the case of `CCC(CC)C(=O)Nc1cc(C(=O)OC)cc(C(=O)OC)c1`, the inhibition is 9% (inactive).

With `O=S(=O)(O)c1nc2ccccc2n1Cc1ccc(Cl)cc1`, the inhibition was 43.6% (inactive).

In the case of `COc1cc(/C=N/O)cc(Br)c1OCc1cccc(Cl)c1`, the inhibition is -39.5% (inactive).

As for `COc1ccc(-c2csc3nc(-c4ccccc4F)oc(=O)c23)cc1OC`, the inhibition is -1.8% (inactive).

For `CCOC(=O)CSc1nccc(N(C)C)c1C#N`, the inhibition was -35% (inactive).

Consider `CCN(CC)S(=O)(=O)c1ccc(NC(=O)CN(c2cccc(F)c2)S(C)(=O)=O)cc1`, for which the inhibition was 97.6% (active).

With `O=C1c2cccc3cccc(c23)N1CN1CCN(c2ccccn2)CC1`, the inhibition was -43% (inactive).

As to `CCC(=O)OCc1c(C(F)(F)F)nn(C)c1Oc1cccc(C(F)(F)F)c1`, the inhibition was 34% (inactive).

Consider `Cc1ccc2oc(=O)c3cnn(CC(=O)N(Cc4ccco4)C4CCCCC4)c3c2c1`, for which the inhibition was 19.5% (inactive).

For the compound `CC(=O)Nc1ccc(S(=O)(=O)N2CCCC2C(=O)O)cc1` (stereo not drawn), the inhibition was -11.7% (inactive).

On to `CCCN(c1ccc(C(C)C)cc1)S(=O)(=O)c1c(C)[nH]c(=O)[nH]c1=O`, for which the inhibition was 21.6% (inactive).

Turning to `COc1cc(C2CC(=O)N3CN(Cc4ccccc4)CSC3=C2C#N)ccc1OCc1ccccc1` (stereo not drawn), the inhibition was 86.4% (active).

For the compound `O=C(COc1ccccc1)NCCc1nc2ccccc2[nH]1`, the inhibition was 28.6% (inactive).

Take `O=S(=O)(c1cccc(-c2nnc(SC(F)F)n2-c2ccccc2)c1)N1CCCCC1`: the inhibition is 21.2% (inactive).

In the case of `O=C(CSc1nnc(-c2ccccn2)n1-c1ccccc1)Nc1ccc2c(c1)OCO2`, the inhibition was 2.8% (inactive).

With `Nc1ccc(Nc2ccccc2)cc1`, the inhibition was 12.1% (inactive).

As for `COc1cc(/C=N/Nc2nn3cnnc3c3ccccc23)cc(OC)c1OC`, the inhibition was 25.9% (inactive).

As for `O=S1(=O)CC(NCc2ccccc2)C(Nc2ccc(Cl)cc2)C1` (stereo not drawn), the inhibition is 27.4% (inactive).

On to `Cc1c2cnn(-c3ccccc3)c(=O)c2c(C)n1CCCC(=O)N1CCN(C)CC1`, for which the inhibition was -0.9% (inactive).

As to `O=C(NCc1cccnc1)c1cn(-c2ccccc2)nc1-c1cccs1`, the inhibition was 95.7% (active).

Turning to `CCCOc1ccc(N2CC(C(=O)Nc3ccccn3)CC2=O)cc1` (stereo not drawn), the inhibition is 8.9% (inactive).

Turning to `Cc1[nH]nc(-c2ccc(OCc3cnn(-c4ccccc4)c3)cc2O)c1Oc1ccc(Cl)cc1`, the inhibition was 66.2% (active).

For `CCN(CC)C(=O)CC1(c2ccccc2OC)CCOC(C(C)C)C1` (stereo not drawn), the inhibition is 17% (inactive).

For `COc1cccc(N(CC(=O)N2CCc3ccccc3C2)S(C)(=O)=O)c1`, the inhibition is 14.5% (inactive).

With `Clc1cccc(N=C2NN=C(c3ccc4c(c3)OCCO4)CS2)c1`, the inhibition was 77.7% (active).

As to `Brc1ccc(/C=N/N2CCN(C3c4ccccc4-c4ccccc43)CC2)s1`, the inhibition is 25.4% (inactive).

With `C[C@H](NC(=O)OC(C)(C)C)c1nnc(SCC(N)=O)o1`, the inhibition is 30.9% (inactive).

Regarding `CC1(C)CC(=O)C=C(NCc2ccncc2)C1`, the inhibition is 7.3% (inactive).

For `Cc1nc(-c2ccc(NC(=O)c3cccs3)cc2)cs1`, the inhibition was 20.2% (inactive).

As to `Cc1noc(/C=C/N(C)C)c1S(=O)(=O)N1CCCC(C(=O)NCc2ccco2)C1` (stereo not drawn), the inhibition was 48.9% (inactive).

Turning to `Cc1nc2nc[nH]n2c(=O)c1NC(=O)c1cccc(OCC(C)C)c1`, the inhibition was 7.2% (inactive).

As for `CC(=O)NS(=O)(=O)c1ccccc1`, the inhibition is 0.2% (inactive).

For `C=CCn1c(COc2ccccc2)nnc1SCC(=O)NCC(=O)OCC`, the inhibition is -5.6% (inactive).

On to `O=C(c1ccco1)N(Cc1nc2ccccc2c(=O)[nH]1)C1CCCC1`, for which the inhibition is -20.5% (inactive).

Turning to `CN(C(=O)CSc1nnc(N)s1)c1c(N)n(Cc2ccccc2)c(=O)[nH]c1=O`, the inhibition is -12.4% (inactive).

As for `COC(=O)Cc1nc2ccccc2[nH]1`, the inhibition is 7.9% (inactive).

`Cc1ccccc1S(=O)(=O)Cc1ccc(C(=O)NCCN2CCCCC2C)o1` (stereo not drawn): the inhibition is 11.1% (inactive).

As for `Cc1ccc(N2C(=O)c3ccccc3C2(O)c2ncc[nH]2)cc1` (stereo not drawn), the inhibition was -0.7% (inactive).

As to `C=CCN1C(=O)C(Cc2cccc(Cl)c2)S/C1=N/N=C/c1ccco1` (stereo not drawn), the inhibition is -2.7% (inactive).

Turning to `CSc1ncccc1C(=O)OCC(=O)N1CCOCC1`, the inhibition was -8% (inactive).

Consider `O=C(NCc1ccco1)c1nc(-c2ccccc2)n(-c2ccccc2)n1`, for which the inhibition is 51.3% (active).

On to `COc1cc(/C=N\NC(=O)CNC(=O)c2cccc([N+](=O)[O-])c2)ccc1O`, for which the inhibition is -11.8% (inactive).

Turning to `COc1cccc(NC(=O)c2ccccc2SC)c1`, the inhibition was -4.1% (inactive).

Regarding `COC(=O)C(C)Oc1ccc2c(-c3cccc([N+](=O)[O-])c3)cc(=O)oc2c1` (stereo not drawn), the inhibition was 28.8% (inactive).

Consider `CCCCn1c(=S)[nH]c2ncccc2c1=O`, for which the inhibition is 13.8% (inactive).

For the compound `O=C1c2cccnc2C(=O)N1Cc1cccs1`, the inhibition was 11.6% (inactive).

For `CCC(CC)C(=O)N1CC(=O)Nc2ccc(Br)cc2C1c1ccccc1` (stereo not drawn), the inhibition was 49.6% (inactive).

With `CCOC(=O)c1ccc(COC(=O)CCc2nc(-c3ccccc3)c(-c3ccccc3)o2)cc1`, the inhibition is 85.6% (active).

`Cc1ccc(C2(C(F)(F)F)N=C3Sc4cc(C)cc(C)c4N3C(=O)N2)cc1` (stereo not drawn): the inhibition was 65.5% (active).

Turning to `Cc1[nH]n(-c2cccc(Cl)c2)c(=O)c1-c1ccc(Cl)cc1`, the inhibition was -1% (inactive).

As to `COc1c(C(=O)N2CCCC2)ccc2ccccc12`, the inhibition was -19.3% (inactive).

Turning to `COc1ccc(C2CC(c3ccc(C)cc3)Nc3ncnn32)cc1` (stereo not drawn), the inhibition was 65.4% (active).

For `CCCCCCOc1ccc(OC(=O)c2cccnc2)cc1`, the inhibition was 10% (inactive).

With `COc1ccc(N2CCN(CCNC(=O)c3nnc(Cc4c(F)cccc4Cl)o3)CC2)cc1`, the inhibition is 66.3% (active).

Take `COC(=O)CN1C(=O)C(O)=C(C(C)=O)C1c1ccc([N+](=O)[O-])cc1` (stereo not drawn): the inhibition was 3.5% (inactive).

As for `CSc1ccccc1NC(=O)c1cc(C2CC2)on1`, the inhibition is -144% (inactive).

Consider `Cn1c(=O)c2c(nc(N3CCCCCC3)n2CC(O)COc2ccc(Cl)cc2)n(C)c1=O` (stereo not drawn), for which the inhibition was 20% (inactive).

Turning to `CCC(=O)N1CCc2cc(S(=O)(=O)NC(C(=O)N3CCc4ccccc4C3)C(C)C)ccc21` (stereo not drawn), the inhibition was 27% (inactive).

In the case of `Cc1cc(NS(=O)(=O)c2ccccc2)no1`, the inhibition was 12.3% (inactive).

Take `CCc1nn(-c2cc(Oc3cccc4ccccc34)nc(-c3ccccc3)n2)c(N)c1C#N`: the inhibition is 20% (inactive).
